Inhibition data for 33 compounds are collected here from PubChem BioAssay AID624481 (The Scripps Research Institute Molecular Screening Center, 2012).

The source made the active and inactive calls. Cut-off read from the data, not from the text of the source: active = inhibition above about 50%; inactive = the rest.

Sequence of Prolyl endopeptidase-like (Mus musculus) (Q8C167 whole entry, looked up): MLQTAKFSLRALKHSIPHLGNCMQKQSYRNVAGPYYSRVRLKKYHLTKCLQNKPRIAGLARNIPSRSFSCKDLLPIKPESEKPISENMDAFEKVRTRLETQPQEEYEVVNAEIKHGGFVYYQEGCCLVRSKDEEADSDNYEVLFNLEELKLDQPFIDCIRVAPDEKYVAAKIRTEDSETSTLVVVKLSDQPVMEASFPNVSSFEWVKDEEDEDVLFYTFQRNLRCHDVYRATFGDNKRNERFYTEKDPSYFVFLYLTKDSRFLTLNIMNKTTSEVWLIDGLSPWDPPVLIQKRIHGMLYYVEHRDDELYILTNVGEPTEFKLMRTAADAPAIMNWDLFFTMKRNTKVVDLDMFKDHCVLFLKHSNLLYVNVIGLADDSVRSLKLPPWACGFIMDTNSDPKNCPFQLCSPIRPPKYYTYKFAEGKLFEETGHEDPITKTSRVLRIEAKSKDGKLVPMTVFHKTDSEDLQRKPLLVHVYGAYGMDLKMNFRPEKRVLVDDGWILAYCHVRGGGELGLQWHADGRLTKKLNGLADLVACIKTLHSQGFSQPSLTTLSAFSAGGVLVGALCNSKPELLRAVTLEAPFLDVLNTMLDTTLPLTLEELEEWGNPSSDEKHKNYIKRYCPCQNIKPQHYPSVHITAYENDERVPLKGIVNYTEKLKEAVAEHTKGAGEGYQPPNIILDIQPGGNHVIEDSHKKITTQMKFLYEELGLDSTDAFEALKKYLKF

The experiment addresses Prolyl endopeptidase-like (Mus musculus) (UniProt Q8C167). The experiment is described as follows: purified PREPL inhibitors, PREPL inhibitor project, biochemical, gel-based competitive ABPP, fluorescence, HTS hits (AID 624481). The following applies: at 20 µM, hits give high values.
`CC(=O)N1CCN(c2ccc(OC[C@H]3CO[C@](Cn4ccnc4)(c4ccc(Cl)cc4Cl)O3)cc2)CC1`: the inhibition was -188% (inactive).
In the case of `CC(C)[C@H](CN1CCC[C@H]1CN1C(N)=NC[C@H]1C(C)C)N1C[C@@H](Cc2ccccc2)N(CCCC2CCCC2)C1=N`, the inhibition was 92% (active).
Under `Cc1ccccc1-c1ccc(Nc2ccc(N3CCOCC3)cc2)nn1` stands 12% (inactive); under `O=C(C1=C[C@@H](c2ccc(Br)cc2)C[C@@H](OCCCCO)O1)N1CCN(Cc2ccc3c(c2)OCO3)CC1`, -47% (inactive).
In the case of `COc1ccc(-[n+]2c(C)cc(/C=C3\Sc4ccccc4N3C)cc2C)cc1`, the inhibition was -11% (inactive).
As for `C#CCOCCOCCOCCNc1nc(N2CCN(C(=O)CCCCCCCCCCNC(=O)[C@H]([C@@H](C)CC)n3cc(CCCCN=C(N)N)nn3)CC2)nc(N2CCN(C(=O)CCCCCCCCCCNC(=O)[C@H](CO)n3cc(CCCCCN)nn3)CC2)n1`, the inhibition was -38% (inactive).
Consider `O=C(C1=C[C@@H](c2ccc(C(F)(F)F)cc2)C[C@@H](OCc2ccc(CO)cc2)O1)N1CCN(Cc2ccccc2)CC1`, for which the inhibition was -76% (inactive).
With `O=C(c1ccccc1)N1CCN(c2ccc(NCc3ccc4c(c3)OCO4)cc2)CC1`, the inhibition was -17% (inactive).
For the compound `C#CCOCCOCCOCCNc1nc(N2CCN(C(=O)[C@H](CCCCN)n3cc([C@@H](N)CC(C)C)nn3)CC2)nc(N2CCN(C(=O)[C@H](Cc3cc4ccccc4[nH]3)n3cc([C@@H](N)Cc4ccc(O)cc4)nn3)CC2)n1`, the inhibition was -71% (inactive).
Regarding `CCN(C(=O)CN1CCN(S(=O)(=O)c2cc(Cl)ccc2Cl)CC1)c1c(N)n(Cc2ccccc2)c(=O)[nH]c1=O`, the inhibition is 99% (active).
Take `c1ccc(CNc2nc(-c3ccccn3)nc3ccccc23)cc1`: the inhibition is -89% (inactive).
For `COc1ccc(CCNC(=O)c2cc3c(=O)n4ccccc4nc3n(CCCN3CCOCC3)c2=N)cc1`, the inhibition is -26% (inactive).
Under `Nc1nn(-c2ccccc2)c(N)c1N=Nc1ccc2c(c1)OCO2` stands 17% (inactive); under `CC(=O)N1CCN(c2ccc(NC(=O)COc3ccc(Cl)cc3Cl)cc2)CC1`, -20% (inactive); under `CCOc1ccc(CCNC(=O)c2ccc3c(=O)[nH]c4c(C(=O)NC(C)C)sc(=S)n4c3c2)cc1`, 14% (inactive).
On to `CN1CCN(c2ccc(NC(=O)COc3ccc(Cl)cc3Cl)cc2)CC1`, for which the inhibition is -13% (inactive).
Under `COc1ccc(C2CC(c3cccc(OC)c3)n3nc(N)nc3N2)cc1` (stereo not drawn) stands -18% (inactive).
`Cc1ccc(C2=CC(c3ccc(N(C)C)cc3)n3nnnc3N2)cc1` (stereo not drawn): the inhibition was -77% (inactive).
As for `C#CCOCCOCCOCCNc1nc(N2CCN(C(=O)CCCCCCCCCCNC(=O)[C@H]([C@@H](C)CC)n3cc(CCCCCN)nn3)CC2)nc(N2CCN(C(=O)CCCCCCCCCCNC(=O)[C@H](CO)n3cc(CCCCCN)nn3)CC2)n1`, the inhibition was -61% (inactive).
`CN(CC(=O)Nc1ccc(Cl)cc1)C(=O)c1cccc(S(=O)(=O)N2CCN(Cc3ccccc3)CC2)c1`: the inhibition was 1% (inactive).
Under `CC(=O)N1CCN(c2ccc(NCc3ccc(-c4cccc(Cl)c4)o3)cc2)CC1` stands 39% (inactive); under `NC(=O)[C@H]1CC2(CC(c3cccc(NC(=O)COc4ccc(Cl)cc4)c3)=NO2)CN1C(=O)Cc1ccc([N+](=O)[O-])cc1` (stereo partly drawn), -114% (inactive).
Take `CC(C)[C@@H]1CN=C(N)N1C[C@@H]1CCCN1C[C@H](C)N1C[C@@H](Cc2ccccc2)N(CCc2ccc(Cl)c(Cl)c2)C1=N`: the inhibition is -62% (inactive).
As to `COc1ccc(Nc2nc(N3CCCC3)c3ccccc3n2)cc1`, the inhibition was -50% (inactive).
Take `CCCCCNC(=O)c1ccc2c(=O)[nH]c3c(C(=O)NCC4CCCO4)sc(=S)n3c2c1` (stereo not drawn): the inhibition is -19% (inactive).
Turning to `COc1ccc(N2CCN(C(=O)CN3C(=O)NC(C)(c4ccc5ccccc5c4)C3=O)CC2)cc1` (stereo not drawn), the inhibition was -26% (inactive).
Regarding `CC1(C)N=C(N)N=C(N)N1c1ccc(Oc2ccc(Cl)cc2)c(Cl)c1`, the inhibition was -35% (inactive).
Regarding `c1cncc(CNc2ccc3c(c2)OCO3)c1`, the inhibition is -50% (inactive).
For `Cc1cccc(C2CC(c3ccc(F)cc3)Nc3nc(N)nn32)c1` (stereo not drawn), the inhibition was -26% (inactive).
Regarding `Cc1ccc(Nc2nc(NCCO)c3ccccc3n2)cc1C`, the inhibition was -33% (inactive).
Regarding `CCCCNc1c(-c2ccc(SC(C)CC)cc2)nc2cnccn12` (stereo not drawn), the inhibition was -22% (inactive).
Under `COc1ccc2nc3cc(Cl)ccc3c(Nc3cc(CN4CCCC4)c(O)c(CN4CCCC4)c3)c2n1` stands -45% (inactive).
On to `COc1cc(-c2nnc3sc(Cc4ccc(Cl)cc4)nn23)cc(OC)c1OC`, for which the inhibition is 14% (inactive).

One may read the inhibition as the change of the read-out against control, counted positive when it falls.
